Most compounds without a hit are left out; they make up all but 9.4% or so of the library.
Rab9 promoter act: activates the Rab9 promoter; AID 485297; Potency, µM (highest dose often 9.22 µM), actives largely listed as activators; Huh7 Rab9 promoter-luciferase reporter, luminescence, 24 h; 320,000 compounds, 2.8% hits; also: nearly all actives have a fitted effect of over 60% in size
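Luminescence read-out: Huh7 cells stably expressing Rab9-luciferase, treated 24 h with compound at 37 °C, then lysed with luciferase reagent for 10 min at ambient before reading.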
FLuc modulator: firefly luciferase modulation, counter-screen for miR-21 project | P08659 | purified FLuc, Km substrates, luminescence inhibition | Potency, µM (top dose mostly 57.5 µM), hits mostly inhibitors | 360,000 compounds, 6.9% hits | AID 588342; also: nearly all actives have a fitted effect of over 55% in size
Target sequence (P08659 whole entry, looked up): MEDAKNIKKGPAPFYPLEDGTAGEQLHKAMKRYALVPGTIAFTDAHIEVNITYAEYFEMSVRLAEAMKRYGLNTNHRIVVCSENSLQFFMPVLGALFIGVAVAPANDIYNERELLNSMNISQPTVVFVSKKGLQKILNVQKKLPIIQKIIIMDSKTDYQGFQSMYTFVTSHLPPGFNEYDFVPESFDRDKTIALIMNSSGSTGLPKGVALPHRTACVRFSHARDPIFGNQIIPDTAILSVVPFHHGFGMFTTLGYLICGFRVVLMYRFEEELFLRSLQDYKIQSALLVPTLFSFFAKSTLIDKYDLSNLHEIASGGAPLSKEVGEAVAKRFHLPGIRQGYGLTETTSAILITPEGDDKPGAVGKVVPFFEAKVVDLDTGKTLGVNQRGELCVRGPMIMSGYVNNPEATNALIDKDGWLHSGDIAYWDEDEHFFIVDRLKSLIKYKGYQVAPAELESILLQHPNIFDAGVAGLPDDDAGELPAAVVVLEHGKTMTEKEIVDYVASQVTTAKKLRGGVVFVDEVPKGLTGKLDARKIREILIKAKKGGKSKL
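Biochemical qHTS of compounds, final roughly 60 µM downward over six points, against 10 nM purified firefly luciferase using Km concentrations of substrates (10 uM D-luciferin, 10 uM ATP) in Tris acetate pH 7.5 buffer; luminescence output.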
ELG1 DNA repair: blocks ELG1-dependent DNA repair in HEK293T cells. HEK293T ELG1-luciferase reporter, luminescence, 16 h; DNA damage induced by 5-fluorouridine. Potency, µM (highest dose often 46.1 µM), usual class: inhibitors. 330,000 compounds, 2.3% hits. AID 504467; also: nearly all actives have a fitted effect of over 55% in size
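DMSO vehicle served as the neutral condition. Each well held 2,000 cells given 5-fluorouridine plus compound; after 16 hr at 37 °C/5% CO2, ONE-Glo was added and luciferase measured 30 min later.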
ELG1 genotox: inducers of genotoxicity in HEK293T ELG1-luciferase cells | Potency, µM (top dose mostly 46 µM), hits mostly activators | 330,000 compounds, 1.3% hits | HEK293T ELG1-luciferase reporter, luminescence, 16 h; also: nearly all actives have a fitted effect of over 60% in size
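16 hr compound incubation (37 °C, 5% CO2) of HEK293T cells carrying luciferase-tagged ELG1; luciferase then measured by ONE-Glo luminescence after 30 min at RT.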
SMN2 splice enh: SMN2 splice variant enhancement. Potency, µM (titrated, usually from 46.1 µM), hits mostly activators. 210,000 compounds, 2.8% hits. HEK293 SMN2-luciferase splicing reporter, luminescence, 30-36 h; also: nearly all actives have a fitted effect of over 55% in size
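HEK293 cells carry an SMN2 minigene-luciferase reporter in which exon 7 inclusion puts luciferase in frame. Cells were seeded at 2000 cells/well, attached for 10-12 hours, then exposed to compounds for 30-36 hours at 37C before ONE-Glo luminescence.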
NPC1 prom act: activators of NPC1 promoter. Huh7 NPC1 promoter luciferase reporter, 24 h. 320,000 compounds, 2.4% hits. AID 485313. Potency, µM (top dose mostly 9.22 µM), actives largely listed as activators; also: nearly all actives have a fitted effect of over 60% in size
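Luminescence read-out of NPC1 promoter-driven luciferase in stably transfected Huh7 cells; compounds delivered in DMSO and left 24 h at 37C, 5% CO2, qHTS titration format.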
Hits are given with their value; . = inactive; ? = inconclusive; / = no result shown; [ ] = another dose, or the depositor's remark. Calls follow the shape of the dose curve; as a rule, active = well fitted curve in the direction sought with a large enough effect; inconclusive = small, poorly fitted or top-dose-only effect, or another doubt; inactive = no such curve, though single readings can be large; an effect the other way counts as inactive or inconclusive.

SMILES | Rab9 promoter act | FLuc modulator | ELG1 DNA repair | ELG1 genotox | SMN2 splice enh | NPC1 prom act
COc1ccc(N2CC(O)=C(c3nc4ccccc4s3)C2=N)cc1 | . | . | . | ? | . | .
CN(C)CCCNc1cc(C(C)(C)C)nc2c(-c3ccc(Cl)cc3)cnn12 | . | ? | ? | . | / | .
CCN(CC)c1ncnc2c1[nH]c1ccccc12 | . | . | ? | . | . | .
COc1ccc(-c2nc(C)c(CCNC(=O)C(=O)Nc3ccccc3F)s2)cc1 | / | . | / | / | / | /
CC(C)(C)C(=O)/C=c1\[nH]c(=O)/c(=C\c2ccc(F)cc2)s1 | . | 24µM | ? | . | . | .
COc1ccccc1NC(=O)CSc1ncc2c(n1)-c1ccccc1N(Cc1ccccc1C)S2(=O)=O | / | . | / | / | / | /
COc1ccc(CCNc2oc(Cc3ccccc3)nc2C#N)cc1OC | . | . | ? | . | . | .
Cc1[nH]n(-c2nc(-c3cccc([N+](=O)[O-])c3)cs2)c(=O)c1C | ? | 4.8µM | ? | . | 13µM | ?
CCc1ccc(-c2nc(SCC(=O)NC3CCS(=O)(=O)C3)n[nH]2)cc1 (configuration not stated) | . | 5.4µM | ? | ? | / | .
CCOc1ccc(/C=N/NC(=O)c2ccoc2C)cc1OC | 3.55µM | ? | ? | 18.3µM | / | ?
c1ccc(-c2nc(-c3ccc(-c4ccon4)s3)no2)cc1 | 1.41µM | 1.2µM | ? | ? | / | 1.12µM
CCOC(=O)C(N)CSC1CC(=O)N(c2ccc(C(=O)OC)cc2)C1=O (configuration not stated) | . | . | . | . | . | .
O=C(CSc1ncn(-c2ccccc2)n1)c1cccs1 | 1.41µM | 7.57µM | ? | ? | ? | 2.82µM
Cc1ccc(Nc2nc(N)c([N+](=O)[O-])c(N3CCC(C)CC3)n2)cc1C | . | . | ? | . | . | .
COc1ccc(C(=O)NCc2ccc(-c3nc4ccccc4s3)cc2)cc1 | . | 2.39µM | ? | . | . | .
O=C(Nc1ccc(S(=O)(=O)N2CCCCCC2)cc1)c1[nH]ncc1[N+](=O)[O-] | ? | 17µM | ? | ? | / | ?
O=S(=O)(NCCS(=O)(=O)N1CCN(c2ccccc2F)CC1)c1ccc(Cl)cc1 | / | . | / | / | / | /
O=C(/C=C/c1ccc2c(c1)OCO2)c1ccc(F)cc1 | . | 4.26µM | ? | . | . | .
CCCS(=O)(=O)c1ncc(Cl)c(C(=O)N2CCN(c3ccc(OC)cc3)CC2)n1 | / | . | / | / | / | /
Cc1ccc(N2CC(C)Cn3c2nc2c3c(=O)n(CC(=O)O)c(=O)n2C)cc1 (configuration not stated) | / | . | / | / | . | /
CCCOc1ccc(N2C(=O)CC(SCCN)C2=O)cc1 (configuration not stated) | 2.2µM | 12µM | ? | ? | 13µM | 4µM
Cc1ccc2c3c(cccc13)-c1ccccc1C2=O | . | 19µM | ? | . | ? | .
CN1C(C(=O)c2ccccc2)=C(NC(=O)c2ccccc2Br)c2ccccc2S1(=O)=O | / | . | / | / | . | /
Cc1nc(N)sc1C(=O)Nc1ccccc1 | ? | ? | ? | ? | . | ?
CCc1ccc2c(Cl)c(C(=O)N/N=C/c3c[nH]c4ccccc34)sc2c1 | . | 19µM | . | . | . | .
SMILES | Rab9 promoter act | FLuc modulator | ELG1 DNA repair | ELG1 genotox | SMN2 splice enh | NPC1 prom act
COCCN(CCOC)c1ncnc2c1cnn2-c1ccc(Cl)cc1 | ? | 15µM | ? | 10µM | ? | ?
Cc1ccc2cc3c(N)c(C(=O)N4CCOCC4)sc3nc2c1 | 3.98µM | 2.39µM | ? | 1.16µM | / | 0.316µM
CCOc1ccc(-c2nc(=S)[nH][nH]2)cc1 | ? | 15µM | ? | ? | ? | .
O=C(CSc1nc2ccccc2n1Cc1c(F)cccc1Cl)N1CCN(c2ccc(F)cc2)CC1 | / | . | / | / | . | /
Cc1ccc(/C=N/Nc2ccc(F)cc2F)s1 | ? | 13µM | ? | ? | / | 1.6µM
CC(C)(C)OC(=O)COc1ccc(/C=N/NC(=O)CN2CCCCC2)cc1 | 1.12µM | . | ? | ? | / | 1.58µM
C/C=C/c1ccc(OCC(=O)OCc2csc(Nc3ccc(C)cc3)n2)c(OC)c1 | ? | 12µM | ? | . | 11µM | ?
NS(=O)(=O)c1ccc(NC(=O)Nc2ccccc2F)cc1 | / | / | / | / | .[9.22 µM] | /
CC(C)C(=O)Nc1ccc(NC(=O)c2ccccn2)cn1 | 0.56µM | 6.7µM | ? | ? | / | 0.71µM
Cc1nc2ccc(NC(=O)c3cc([N+](=O)[O-])cc([N+](=O)[O-])c3Cl)cc2s1 | . | 12µM | ? | ? | . | .
O=C(/C=C/Nc1ccc(Nc2ccccc2)cc1)c1cccs1 | 2µM | 4.26µM | ? | ? | / | 3.98µM
C#C[C@]1(O)CC[C@@H]2[C@H]3CCC4=Cc5oncc5C[C@]4(C)[C@@H]3CC[C@@]21C | / | / | / | / | . | /
CC(C)C(=O)NNc1nc2ccccc2s1 | ? | ? | ? | 18µM | ? | ?
O=C(CCc1nnc2n(Cc3ccc(F)cc3)c(=O)c3ccccc3n12)N1CCN(c2ccccn2)CC1 | . | . | 14.6µM | .[9.26 µM] | / | .
O=C(OCCOc1ccccc1Cl)c1ccc(-n2cnnn2)cc1 | . | 21µM | . | . | . | .
CCOc1cccc(C(=O)Nc2nc(-c3ccc(S(=O)(=O)N4CCOCC4)cc3)cs2)c1 | . | . | ? | . | . | .
COC(=O)c1ccc(COc2ccc(/C=N/O)cc2OC)o1 | . | . | . | . | / | .
Cc1nc2cc(NS(=O)(=O)c3ccc(Br)cc3)ccc2n1C | . | . | 21µM | . | / | .
O=C(CCCn1c(=O)c2ccccc2n(CC(=O)Nc2cccc(Cl)c2)c1=O)NCc1ccc2c(c1)OCO2 | / | . | / | / | . | /
O=C(Nc1n[nH]c(=S)s1)c1ccco1 | . | . | . | . | / | .
Cc1ccc(-n2ncc(C(=O)NCCCN3CCCCC3)c2C2CCN(C(=O)OC(C)(C)C)CC2)cc1 | / | . | / | / | / | /
CCN(CC(=O)Nc1ccc(NC(C)=O)cc1)C(=O)c1ccc(N2CCC(C)CC2)c([N+](=O)[O-])c1 | . | 17µM | . | . | / | .
Cc1ccc(NC(=O)c2ccc3c(c2)OCCO3)cc1 | 0.1µM | 0.536µM | ? | ? | 0.708µM | 0.316µM
Cc1csc(N/N=C/c2ccc([N+](=O)[O-])cc2)n1 | 2.8µM | ? | ? | . | / | ?
O=C(O)C(=O)Nc1nc(-c2ccc3c(c2)OCCO3)cs1 | . | 9.53µM | ? | . | / | .
Cc1cccc(C2C=C(c3ccc(C)c(C)c3)Nc3nnnn32)c1 (configuration not stated) | / | . | / | / | / | /
O=C(O)COc1ccc(/C=N/NC(=O)COc2nsnc2N2CCOCC2)cc1 | . | . | . | . | / | .
O=C(COC(=O)COc1ccc(Cl)cc1Br)NCc1cccs1 | . | ? | . | . | . | .
O=[N+]([O-])c1cccc(/C=N/Nc2nnc(-c3ccccc3)c(-c3ccccc3)n2)c1 | . | . | . | . | . | .

From PubChem BioAssay
